# An excerpt weighted towards active compounds, which were near 1.8% of everything screened.
# RAD52 anneal inh: inhibitors of human RAD52 DNA annealing; recombinant RAD52 DNA annealing, FRET fluorescence; inhibition, % at 18.7 µM; hit rate 0.46% among 360,000; AID 651710;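 active = every replicate showing at least 50% inhibition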
# Target sequence (P43351 whole entry, looked up): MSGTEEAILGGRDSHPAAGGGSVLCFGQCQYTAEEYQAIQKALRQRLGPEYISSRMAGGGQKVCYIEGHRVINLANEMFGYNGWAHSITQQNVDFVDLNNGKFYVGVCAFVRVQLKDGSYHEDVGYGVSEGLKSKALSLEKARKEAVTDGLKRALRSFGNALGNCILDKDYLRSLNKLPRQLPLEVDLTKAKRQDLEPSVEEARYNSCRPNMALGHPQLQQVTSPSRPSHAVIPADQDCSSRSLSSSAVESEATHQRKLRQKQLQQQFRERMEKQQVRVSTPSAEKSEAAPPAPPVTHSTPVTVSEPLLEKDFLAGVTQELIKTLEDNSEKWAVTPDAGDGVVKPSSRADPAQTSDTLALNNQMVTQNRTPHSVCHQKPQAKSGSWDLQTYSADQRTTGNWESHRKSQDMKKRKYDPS
# GSIS activator: GLuc luminescence reporter in INS-1E cells, primary screen for activators of glucose-dependent secretion of insulin; INS-1E GLuc reporter insulin secretion, 2-3 h; activation, % at 16.6 µM; hit rate 0.61% among 370,000; AID 743287;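 active = lowest replicate activation of at least 40%, so every replicate reaches that level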;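 also: 0% = median of neutral control wells and 100% = median of IBMX positive control wells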
# CFTR F508del cor: CFTR F508del correction in bronchial cells; CFBE cells, YFP halide quenching; stimulated with forskolin plus potentiator P3; % fluorescence drop versus neutral controls; hit rate 0.36% among 350,000; activity (quench increase), % at 7.58 µM; AID 720511;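 active = mean added fluorescence quench of at least 8% versus neutral control, with both replicates also reaching 8%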;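 also: cells transiently co-express mutant CFTR-F508del with the halide-sensitive YFP; corrector assay measuring rescue of mutant channel to the surface after 24 h compound exposure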
# RAD54 branch: inhibitors of human RAD54 branch migration; Q92698; RAD54 Holliday junction branch migration, FAM/BHQ fluorescence; inhibition, % at 10.4 µM; hit rate 0.14% among 360,000; AID 602329;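 active = mean normalized replicate activity at least 40 and at least half of replicates scoring 40 or more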;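 also: 0% = median of neutral control wells and 100% = median of positive control wells; inhibitors cause a drop in the FAM fluorescence signal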
# EWS-Fli inh: EWS/Fli transcriptional activity inhibition; inhibition, % at 12.6 µM; A673 NR0B1-luciferase reporter, viability-normalised; hit rate 0.67% among 350,000;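 active = mean inhibition of at least 50% after viability correction, with every replicate also passing that limit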;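 also: firefly luciferase signal divided by Alamar Blue viability fluorescence both relative to DMSO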
# LGR2 antag: blocks bursicon-induced cAMP signaling via Drosophila LGR2. HEK293 LGR2, CRE-luciferase, bursicon-stimulated, 4 h. AID 720647. hit rate 0.35% among 380,000. inhibition, % at 9.99 µM;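 active = drop in luminescence signal, shown as inhibition above about 50% in the replicate tests, limit read from the data, passing the limit was not always enough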;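 also: agonist challenge used bursicon conditioned medium at about half maximal strength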
# * hit, by the source's call; x = no result shown; ! = repeats disagree.
SMILES,RAD52 anneal inh,GSIS activator,CFTR F508del cor,RAD54 branch,EWS-Fli inh,LGR2 antag
O=C(C[n+]1cccc2ccccc21)c1ccccc1,x,-4,x,-18,x,1
COc1ccc(CCn2c(C)cc(C(=O)COC(=O)c3ccc(O)cc3O)c2C)cc1,-12,x,x,x,5,3
C[C@H]1CN([C@@H](C)CO)C(=O)c2cccc(NS(=O)(=O)c3ccc(F)cc3)c2O[C@@H]1CN(C)CC1CCCCC1,-7,8,4,0,-2,-19
CO[C@H]1CN(C)C(=O)c2ccc(NS(C)(=O)=O)cc2OC[C@@H](C)N(C(=O)C2CCCC2)C[C@@H]1C,2,-2,-1,1,-10,7
N=c1c(C(=O)NCCN2CCOCC2)cc2c(=O)n3ccccc3nc2n1Cc1ccc(F)cc1,37,7,2,9,5,8
O=C(N/N=C/c1c(Cl)cccc1Cl)c1n[nH]c2c1CCCC2,-12,-7,-3,x,-49,-73
COc1cc(NC(=O)c2c(-c3ccccc3Cl)noc2C)c2ncccc2c1,0,51*,-3,2,10,13
N/C(=N\OC(=O)c1ccc(Cl)cc1)c1[nH]ncc1Br,-9,10,x,-1,27,61*
CN1CCCCN2[C@H](CO)[C@@H](c3ccc(/C=C/c4ccccc4)cc3)[C@H]2C1,53*,-1,1,8,-25,-13
C(=C\c1ccccn1)/c1ccncc1,-12,-1,0,7,-34,-2
C[C@@H]1CN([C@H](C)CO)S(=O)(=O)c2ccc(-c3cccc(C#N)c3)cc2O[C@H]1CN(C)C(=O)c1ccccc1,-7,-20,-2,3,7,0
O=S(=O)(c1ccccc1)N1C[C@@H]2N[C@H](C1)C2c1ccc(-c2ccc(F)cc2)cc1 (some centres undefined),66*!,5,0,x,-4,-18
COc1ccc(NC(=O)N(C)C[C@H]2Oc3c(cccc3N(C)C)C(=O)N([C@H](C)CO)C[C@H]2C)cc1,-6,0,8.1*,2,-10,-1
O=C(CCl)N(c1ccccc1)C1CCCCC1,-8,0,-9,x,35,94*
COc1ccc(-c2ccc3c(n2)CCCN3S(=O)(=O)c2ccc(F)cc2)cc1,-14,x,0,x,0,-22
O=C(CCN=C1NS(=O)(=O)c2ccccc21)OCC(=O)c1ccc(F)c(F)c1,4,17,-4,0,15,6
N/C(=N\OC(=O)c1ccc(Cl)c([N+](=O)[O-])c1)c1ccccn1,0,3,4,x,-13,7
CCCc1cc(=O)[nH]c2nnc(SCC(=O)N3CC(C)OC(C)C3)n12 (centres undefined),6,55*,-3,x,2,11
CC(C)(C)C1CCC(OCC(O)CN2CCCC2)CC1 (centres undefined),-7,6,x,-2,17,8
COc1ccc(-c2cccc(-c3cc(=O)oc4cc(OC)cc(OC)c34)c2)cc1,-16,-14,3,8,53*,-7
O=C(Oc1ccc(/C=N/Nc2ccccc2)cc1)c1ccccc1,x,-8,x,-1,x,x
COc1ccccc1CNC(=O)COC(=O)c1cc(C)nc2ccccc12,-10,48*,0,-3,-9,3
O=C(Nc1nc2cc3c(cc2s1)OCCO3)c1cccs1,-10,9,0,x,31,76*
CN(C)C(=O)c1cccc(-c2ccc(C3[C@H]4CNC[C@@H]3N4Cc3ccc4c(c3)OCO4)cc2)c1 (some centres undefined),x,-6,-1,x,-14,8
COC(=O)c1cc(S(=O)(=O)N2CCN(c3ccc(C(C)=O)cc3)CC2)c[nH]1,-5,0,-1,x,x,-6
SMILES,RAD52 anneal inh,GSIS activator,CFTR F508del cor,RAD54 branch,EWS-Fli inh,LGR2 antag
O=C(NCC1CCCO1)C1CCC(N2C(=O)c3ccccc3C2=O)CC1 (centres undefined),x,81*,x,-12,x,-6
CC(=O)Oc1ccccc1C(=O)C=Cc1cccc([N+](=O)[O-])c1,-124,x,-1,9,43,101*
CCNc1nc(C)nc2c1oc1ccccc12,x,67*,x,6,x,3
C/C(=N/Oc1nc(C)cc(C)n1)c1ccccc1,x,x,x,5,x,x
C[C@@H]1CC2=C(C(=O)OC(C)(C)O2)[C@H](c2ccc(Cl)cc2)O1,3,52*,0,x,9,0
Cc1ccc2sc(N(CCCN(C)C)C(=O)c3ccc(S(=O)(=O)N4CCc5ccccc5C4)cc3)nc2c1C,18,-52,-3,3,26,-5
COc1ccccc1NC(=O)c1nc(S(=O)(=O)Cc2ccccc2)ncc1Cl,-11,47,1,4,59*,-17
Cc1cc(C(=O)COC(=O)c2cccn2C)c(C)n1Cc1ccco1,-14,7,-1,-5,29,53*
COc1ccc2c3c(n(C)c2c1)[C@H](CO)NCC31CN(Cc2ccc(F)cc2)C1,62*,2,-2,x,8,-38
COc1cc(/C=N/NC(=O)c2nc(-c3ccccc3)n(-c3ccccc3)n2)ccc1O,x,-7,x,-3,x,3
CC(C)(C(=O)c1cccnc1)c1cccnc1,4,x,2,-14,-2,-7
Cc1cc(C)c2c(N)c3ccccc3nc2n1,x,x,x,100*,x,x
C/C=C/c1ccc2c(c1)O[C@H](CN(C)Cc1cccnc1)[C@@H](C)CN([C@@H](C)CO)S2(=O)=O,10,-5,2,6,4,11
CCCCCCCCCCCCCCCC[n+]1ccc(/C=N/O)cc1,88*,47*,x,x,21,17
c1coc(-c2nc3ccccc3s2)c1,-6,-8,11*,-3,-71,-43
CC1CCCN(S(=O)(=O)c2ccc(NC(=O)Cn3nnc(-c4ccccc4F)n3)cc2)C1 (centres undefined),-12,-2,x,11,x,3
Cc1oc(-c2ccccc2)nc1C(=O)OCC(=O)NCc1ccccc1,-9,5,-1,-3,-5,-3
CCOC(=O)c1cn(-c2ccccc2)nc1-c1ccncc1,-7,40*,x,-1,x,-30
